Measured values: publication PMC12136788
Changes are numbered by the printed parent chain. In all, about 24,000 sequences were measured (“enrichment r”: median about 0.99, highest 2% from about 3.7 on). For the sample, the highest values were picked, then their nearest neighbours and some sequences at random.

B1: chr1:39494564:39494565:+_ENSG00000168653_ENST00000372967|hu_hu|hu_hu_hu_mus_True|18_38 (ssRNA)
RNA: GGGAGUUCUACAGUCCGACGAUCAUGCAUUCGCCUCAUCGUUUUGUACCGAAGCAAGCACUCUUCGAAGUCAUCGAACUCUAUCUUGCACUCCUUUUCUGCCCGAGUCCCACCGAUUCCAUGUGCACACUCUAUCCACUCUUUCAACAGAGGAUUGAGCAUCA
B2: chr14:89338683:89338684:+_ENSG00000165533_ENST00000346301|hu_hu|hu_hu_hu_mus_False|48_58 (ssRNA)
RNA: GGGAGUUCUACAGUCCGACGAUCGUGGUUGUUGUGGACCAGGGCCAGCCUGAAGCAUUGGUGGGCCAAGUUUGUAUCUCCUAUUCCCACAGCUACAUGCCCCAGGUUGUACCAGACAUCAGCUGCCUCUUCUUCAUUUUCAGCCAACAGAGGAUUGAGCAUCA
B3: chr11:6247107:6247108:+_ENSMUSG00000020456_ENSMUST00000003461|mus_mus|motif|central (ssRNA)
RNA: GGGAGUUCUACAGUCCGACGAUCAAACAUAGGUUCGUCCAUCUCAUUGUGGCCAUUUCGUCGAUAACACACCAGAUCAACGGCAACAUCCUUGUGGAAGGUGUUUCUCCACUCAGCUGCCACCUUGCAUACAUACAUGACAGCCAACAGAGGAUUGAGCAUCA
B4: chrX:41029285:41029286:+_ENSG00000124486_ENST00000378308|hu_hu|FALSE|FALSE (ssRNA)
RNA: GGGAGUUCUACAGUCCGACGAUCUGUAUGAGACCAUACCUCCAAGUCAUCAACCUGUCUGCCCUGGUUUGGAAAUCGAACUACAAAAGAGAGGUGUUUACCGCGGAAUGCUCUCGACAUAGGGAGAAUUGUUCUUUCCUCAUGCAACAGAGGAUUGAGCAUCA
B5: chr1:39494447:39494448:+_ENSG00000168653_ENST00000372967|hu_mus|hu_hu_hu_mus_False|18_38 (ssRNA)
RNA: GGGAGUUCUACAGUCCGACGAUCGCACCGAGCGGCGUUCUUAUAGGGCUGUUCUGCGCUUAGGAACAUAAAGUGCCGGUCCAGGCUGAUGCCCAGCCUUUUCUGGAUGUCAAGGAAAGGCAUGGCCCUGCAGUGCCCUUGUCACAACAGAGGAUUGAGCAUCA
B6: chr1:34870196:34870197:-_ENSMUSG00000037503_ENSMUST00000047534|mus_mus|motif|central (ssRNA)
RNA: GGGAGUUCUACAGUCCGACGAUCUGAGCCCAUCUACUCAUCAGAUUGCAUAAAAAAUUAAAACAGUAUGAAUUUACAUCGGAUUGAACUGGCUUGGGAUGGACAGUCUGCCCGUUCCUUUGUUUUGACACAUAAGUUCCAUGACAACAGAGGAUUGAGCAUCA
B7: chr1:34870196:34870197:-_ENSMUSG00000037503_ENSMUST00000047534|mus_mus|FALSE|FALSE (ssRNA)
RNA: B6 RNA with G80U, G81A
B8: chrX:41000244:41000245:+_ENSG00000124486_ENST00000378308|hu_mus|motif|central (ssRNA)
RNA: GGGAGUUCUACAGUCCGACGAUCUGCUUCUUUCUUCAGCUCUUCAUCAGUUAAGUUUUCUAAAAACUGUGGAACCAUUUCGGUUAUUGGAAGAAAGUACUUUUUCACUGUGUGAAGAGUAAGAAACUCAUAGCACUGUCCAAACAACAGAGGAUUGAGCAUCA
B9: chr4:56294251:56294252:-_ENSG00000134852_ENST00000309964|hu_hu|FALSE|FALSE (ssRNA)
RNA: GGGAGUUCUACAGUCCGACGAUCAACAUAGCACUGAGGUAUUUUUUAUUUUUAAAAUUGAAGGAAACAAAGUCUGGAUCUAAUUAUUUUUACAUUUACAAAAACUGCUACUGCUUGGCUCUUUUGCUAUAAGUUUAGGUUCUGCAACAGAGGAUUGAGCAUCA
B10: 54592465_54592585_3431_3pUTR_ENSMUSG00000005225_ENSMUST00000119706|mouse|control|control (ssRNA)
RNA: GGGAGUUCUACAGUCCGACGAUCUUGCUUGGCUUAAAAUUUUAUUACAAGUGUUUUUAAGAGGCAAGGUCUUGCUAUGUUGUUCAGGUUAAUCUCCAAAUCUUGGGCUCAAAUAAUACUUUACUCUCAUACUUCUGGGUAGCUCAACAGAGGAUUGAGCAUCA
B11: chr4:56294251:56294252:-_ENSG00000134852_ENST00000309964|hu_hu|motif|central (ssRNA)
RNA: B9 RNA with U80G, A81G
B12: chr4:17845017:17845018:+_ENSG00000109805_ENST00000514176|hu_mus|hu_hu_hu_mus_False|48_58 (ssRNA)
RNA: GGGAGUUCUACAGUCCGACGAUCGCUCUCUUAACUUGUAUCUUCAUUAAGGAACUCUGCAAGGUUAAGUUUACUUUUUCUAGUGCUGCGGUUUUGGGCUCGUCUGGGUAAUCUCAUCUUCAUUUCUGAUGGUGGUUCAUGAUCCAACAGAGGAUUGAGCAUCA
B13: chr6:114281168:114281169:-_ENSG00000196591_ENST00000368632|hu_hu|hu_hu_hu_mus_True|1_18 (ssRNA)
RNA: GGGAGUUCUACAGUCCGACGAUCUUCCAUUUUUCGGUAUAAACCAUAAUUUAGCAGCAAGUUAUGAGUCAUCCGGAUUCUAUGAGGCUUCAUGGGAUGACCCUGGCCAUAAUAAUAAUUUCCAAUAUCACCAUCAUACUAGAACAACAGAGGAUUGAGCAUCA
B14: 83260623_83262902_554_CDS_ENSMUSG00000031715_ENSMUST00000043359|mouse|control|control (ssRNA)
RNA: GGGAGUUCUACAGUCCGACGAUCUUCUUUUUGCUUUCCAGGUGAUCCAUGAUCAAAUACUUCCUCCAUCUCGGUGUCCGCGGGGCCCGAGCCCGCAGCACACGGAGCCGCGGGCGCCGCGCCGCCCUCGGGGCCGCCUUUGUUCAACAGAGGAUUGAGCAUCA
B15: chr4:86222814:86222815:+_ENSMUSG00000070934_ENSMUST00000091064|mus_mus|FALSE|FALSE (ssRNA)
RNA: GGGAGUUCUACAGUCCGACGAUCGAAUAUUAAAGACAAAUGAUGCAAAAAAAAAAAAAACACCGUAAUUCAGCAUUUUACUAAAGAGCAUUUGGCAUUAUUUCAACGCAUGAGGAGGCUGUGCUUGGGCCCAUCUACUCUUUCCAACAGAGGAUUGAGCAUCA
B16: chr6:40197388:40197389:+_ENSMUSG00000057716_ENSMUST00000061740|mus_mus|mus_mus_mus_hu_False|68_78 (ssRNA)
RNA: GGGAGUUCUACAGUCCGACGAUCGAGACACUGGGGUGGAUUUAUUCCACCUCUGUUUGCUAGCCUCUAAGAUAGAUUGUUAUUUUGGGAUUCAUGGCCUUGAAUAUCAAGAGGGAAAGGAAGAGGAUGGAAAGAGUCAAGAGUCAACAGAGGAUUGAGCAUCA
B17: 52238803_52238923_934_CDS_ENSG00000023330_ENST00000469224|human|control|control (ssRNA)
RNA: GGGAGUUCUACAGUCCGACGAUCCCCACACACCCGUGGGUGGCGACUCAUUCCUAGGUAGUCAUUACUGCACCAGACUGACACUUGCUUUUUGGUGAUGAGGGAGUCUGAAUAGUCAUCUGCCAUGGGGAAGAUGUGUGCUCGCAACAGAGGAUUGAGCAUCA
B18: 14029136_14029256_1416_CDS_ENSG00000175595_ENST00000311895|human|control|control (ssRNA)
RNA: GGGAGUUCUACAGUCCGACGAUCUUUUUUCUUUUUGAGGGUUCUUUCUUUGGUAGAAGCCCGUUCUUUGUUUUGGGGGUCUUUAGGUCUUUUGUGAGAUUUCCUAAUUCUCUUUGAACUGUCUUCCUUCCUAAAUUUCAUCCACAACAGAGGAUUGAGCAUCA
B19: 80201405_80202562_482_3pUTR_ENSMUSG00000017421_ENSMUST00000017567|mouse|control|control (ssRNA)
RNA: GGGAGUUCUACAGUCCGACGAUCCUGUGGCUGAAAGGAAGUUGAGGCUGCAGAUUCAUCAUCAUCAUAUUCAUCAGAAUCAUCUUGUUGUUUCUUUUUCUGACUCUCUUGUGUUUUCUGUUCAAGAAGUCGCCGUCUUUCAUCCAACAGAGGAUUGAGCAUCA
B20: chr4:95690885:95690886:+_ENSMUSG00000028572_ENSMUST00000156910|mus_mus|mus_mus_mus_hu_False|1_8 (ssRNA)
RNA: GGGAGUUCUACAGUCCGACGAUCUUUAGAAAAUGUUAAAUACCAUGCUAAAAUAUUUUCAAAGGCUUAUUUUAUUUUACCAGAAGUCACAGGCAAGCAGACACUACAAGAAUAUAUGAAAAUGAAACAACAGUGUAAAAUGUACAACAGAGGAUUGAGCAUCA
B21: chr19:7991675:7991676:-_ENSG00000104980_ENST00000595831|hu_mus|motif|central (ssRNA)
RNA: GGGAGUUCUACAGUCCGACGAUCAUGUACAGGAAGUAAGAGCACUGAUUUAAAAACAAAAACAAAACAAAACAAAAGGACCGGAAGUGGCUUGGAAGGCAAUGCCAGUGGACUACUUAGAACAGCAGGCCAGGCCUCACCCGACAACAGAGGAUUGAGCAUCA
B22: chr19:37063429:37063430:+_ENSMUSG00000040565_ENSMUST00000099494|mus_mus|FALSE|FALSE (ssRNA)
RNA: GGGAGUUCUACAGUCCGACGAUCCAUAGCAUCCCAAAGAUGUGGCAACUUCACUGCCAUUUCAGCACCAAAAUGCUUCACUAUAGUUGUUAAGGCAAAUUCAGCUCCUCUCCGCUGUACCAGGUAAGGCUUCUGACCCUCAUCCAACAGAGGAUUGAGCAUCA
B23: chr5:136386232:136386233:-_ENSMUSG00000051391_ENSMUST00000055808|mus_hu|FALSE|FALSE (ssRNA)
RNA: GGGAGUUCUACAGUCCGACGAUCAAGUACACAAUCGAUGGCUUGAUGUUACAUAUGGCUGUAAUGUAGAAAUACUGUAAACUGCAAUUUAGUGUUAAUACUGUCAACUAAUCAGAGACUUCGGAAAACUGGCAAGGCCUAAACCAACAGAGGAUUGAGCAUCA
B24: chr19:7991675:7991676:-_ENSG00000104980_ENST00000595831|hu_mus|FALSE|FALSE (ssRNA)
RNA: B21 RNA with G82U, G83A
B25: chr6:30692278:30692279:+_ENSG00000196230_ENST00000327892|hu_hu|FALSE|FALSE (ssRNA)
RNA: GGGAGUUCUACAGUCCGACGAUCCCAGAGUGGAAAGAGAGAGGAGACAUUCAACAAACAAGUAUUUAUUGAGCGCCUACUAUGUGCCAGGCACUGUUCUAGACCCCCCCCAGAAGAAAAAACAAAAAACAAGAUAGAGGCAGCCAACAGAGGAUUGAGCAUCA

Molecular target: T1, UNK ZnF1-3 (human, UniProt Q9C0B0 31-174)
T1 sequence: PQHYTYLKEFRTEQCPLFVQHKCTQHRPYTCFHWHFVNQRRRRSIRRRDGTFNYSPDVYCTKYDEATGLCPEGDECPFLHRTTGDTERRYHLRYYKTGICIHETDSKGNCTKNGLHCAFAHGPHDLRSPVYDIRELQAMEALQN
Assay: nsRBNS (natural sequence RNA bind-n-seq); RBNS binding buffer (assumed for nsRBNS): 25 mM Tris pH 7.5, 150 mM KCl, 3 mM MgCl2, 0.01% Triton X-100, 500 ug/ml BSA, 20 U/ml SUPERase-In, 4 C; UNK is unkempt and MSI1 is Musashi-1; names of the RNAs are library labels; protein concentration not given here; high values mean tight binding

Compared with B1, B2 is higher in binding signal: 0.624 enrichment R for the first, 0.726 enrichment R for the second.

Going from B3 to B4, the binding signal rises from 0.7 enrichment R to 1.07 enrichment R.

First: B5
Second: B6
The binding signal of the first is lower: 0.685 enrichment R for the first, 1.36 enrichment R for the second.

First: B7
Second: B8
The binding signal of the first is higher: 1.33 enrichment R for the first, 0.545 enrichment R for the second.

First: B9
Second: B10
The binding signal of the first is higher: 4.1 enrichment R for the first, 1.3 enrichment R for the second.

Going from B11 to B12, the binding signal falls from 3.76 enrichment R to 0.378 enrichment R.

First: B13
Second: B14
The binding signal of the first is higher: 1 enrichment R for the first, 0.826 enrichment R for the second.

First: B15
Second: B16
The binding signal of the first is higher: 1.67 enrichment R for the first, 1.33 enrichment R for the second.

First: B17
Second: B18
The binding signal of the first is higher: 1.04 enrichment R for the first, 0.174 enrichment R for the second.

Going from B19 to B20, the binding signal rises from 0.524 enrichment R to 1.97 enrichment R.

Going from B21 to B22, the binding signal falls from 5.15 enrichment R to 0.992 enrichment R.

Going from B23 to B24, the binding signal rises from 1.26 enrichment R to 5.35 enrichment R.

In the case of B25, the binding signal is reported as 2.28 enrichment R.
